Data from PubChem BioAssay (NCATS).
Inconclusive results are not listed. Active and inactive are the calls of the source. Unless noted, calls follow the shape of the dose curve; as a rule, active = well fitted curve in the direction sought with a large enough effect; inconclusive = small, poorly fitted or top-dose-only effect, or another doubt; inactive = no such curve, though single readings can be large; an effect the other way counts as inactive or inconclusive.

Columns and labels:
[1] = tested on: Zika virus NS2B-NS3 protease; assay: Primary screen GU AMC qHTS for Zika virus inhibitors (AID 1347154); also: nearly all actives have a fitted effect of over 70% in size
In short: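 Unlinked Zika NS2B hydrophilic domain/NS3 protease domain noncovalent complex (25 nM final) in 10 mM Tris-HCl pH 8.0, 0.01% Tween 20, with AMC peptide substrate. Fluorescence (ex 340, em 450 nm) change over 15 min, room temperature; percent inhibition fitted to 4-parameter Hill equation.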

[2] = tested on: Zika virus NS2B-NS3 protease (linked construct); assay: Primary screen NINDS Rhodamine qHTS for Zika virus inhibitors (AID 1347160); also: nearly all actives have a fitted effect of over 55% in size
In short: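 In 10 mM Tris-HCl pH 8.0 containing 0.01% Tween 20, linked NS2B-NS3 protease (25 nM final) is exposed to test compounds for 15 min. Cleavage of 1.5 microM Rhodamine110 substrate is tracked by fluorescence over 15 min.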

[3] = OV-KATE Cancer Cell Toxicity qHTS against the NCATS CANVASS Library (AID 1347345)
In short: (§1)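 Bortezomib titration and single-dose wells served as plate controls. Test compounds, 11 points, acted on 1000 cells/well for 72 h at 37 degrees C; CellTiter-Glo luminescence quantified remaining viable cells.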

[4] = OV-SAHO Cancer Cell Toxicity qHTS against the NCATS CANVASS Library (AID 1347348); also: series mostly up to about 38 µM; nearly all actives have a fitted effect of over 55% in size
In short: as §1

[5] = U-118MG Cancer Cell Toxicity qHTS against the NCATS CANVASS Library (AID 1347351); also: series mostly up to about 38 µM
In short: as §1

[6] = HPAF-II 24hr Apoptosis Induction qHTS against the NCATS CANVASS Library (AID 1347356)
In short: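 Apoptosis induction in HPAF-II pancreatic cancer cells is measured as caspase-3/7 luminescence after a 24-hour exposure to compounds.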

[7] = HEK293 18hr Apoptosis Induction qHTS against the NCATS CANVASS Library (AID 1347357)
In short: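 Natural products applied to HEK293 for 18 hr; Caspase-Glo 3/7 readout.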

[8] = HPAF-II 12hr Apoptosis Induction qHTS against the NCATS CANVASS Library (AID 1347358)
In short: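 Apoptosis in HPAF-II pancreatic cancer cells is scored as caspase 3/7 luminescence following a 12-hour exposure to an 11-point compound series.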

[9] = HEK293 24hr Apoptosis Induction qHTS against the NCATS CANVASS Library (AID 1347359)
In short: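 HEK293 cells (500/well, DMEM + 10% FBS) were exposed to compounds in an 11-point series for 24 hours at 37 degrees C, then caspase-3/7 activity was read by Caspase-Glo DEVD luciferase luminescence after 15 min.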

[10] = HPAF-II 18hr Apoptosis Induction qHTS against the NCATS CANVASS Library (AID 1347360)
In short: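 Luminescent DEVD-substrate signal, proportional to caspase activity, is measured in HPAF-II cells after 18-hour treatment across a concentration series; doxorubicin serves as control.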

[11] = HEK293 12hr Apoptosis Induction qHTS against the NCATS CANVASS Library (AID 1347361)
In short: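 Luminescent caspase-3/7 signal, proportional to enzyme activity, was recorded from HEK293 cultures in DMEM + 10% FBS treated for 12 hours with titrated natural products (11 points). Doxorubicin (0.1nM - 4uM) served as control.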

[12] = tested on: NAD(P)H diaphorase (Clostridium kluyveri); assay: Diaphorse counterscreen qHTS: Assay Interference Panel against the NCATS CANVASS Library (AID 1347362)
In short: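 Clostridium kluyveri diaphorase in PBS with 0.01% Tween-20 was preincubated 15 min at room temperature in the dark with compounds (11-point series). Resorufin fluorescence (ex 525/20, em 598/25) was read 5 min after adding resazurin/NADH.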

[13] = target: Luciferin 4-monooxygenase (Photinus pyralis) (UniProt P08659); assay: Firefly luciferase counterscreen qHTS: Assay Interference Panel against the NCATS CANVASS Library (AID 1347363); also: series mostly up to about 57 µM
Luciferin 4-monooxygenase (Photinus pyralis), sequence (P08659 whole entry, looked up): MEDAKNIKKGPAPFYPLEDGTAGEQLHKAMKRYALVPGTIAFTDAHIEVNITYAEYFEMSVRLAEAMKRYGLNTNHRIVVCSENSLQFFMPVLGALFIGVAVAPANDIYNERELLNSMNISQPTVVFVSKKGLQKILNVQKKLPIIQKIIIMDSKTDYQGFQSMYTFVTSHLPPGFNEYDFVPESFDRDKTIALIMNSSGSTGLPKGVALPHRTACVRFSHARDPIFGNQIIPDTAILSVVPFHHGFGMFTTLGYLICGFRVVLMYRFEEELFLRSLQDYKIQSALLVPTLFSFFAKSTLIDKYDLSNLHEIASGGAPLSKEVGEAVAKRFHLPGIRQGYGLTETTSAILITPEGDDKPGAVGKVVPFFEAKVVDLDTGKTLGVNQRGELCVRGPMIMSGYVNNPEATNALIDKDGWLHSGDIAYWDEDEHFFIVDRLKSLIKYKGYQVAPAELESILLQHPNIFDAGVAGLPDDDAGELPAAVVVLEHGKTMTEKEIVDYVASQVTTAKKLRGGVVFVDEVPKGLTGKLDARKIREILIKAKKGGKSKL
In short: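 Purified P. pyralis luciferase was added to compounds (11-point series) preincubated 15 min at room temperature with substrate containing 0.013 mM D-luciferin and 0.013 mM ATP; luminescence was read after 5 min.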

[14] = KB-8-5-11 Cancer Cell Toxicity qHTS against the NCATS CANVASS Library (AID 1347364); also: potency is read from the fitted curve at half-maximal effect; nearly all actives have a fitted effect of over 75% in size
In short: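 Natural products were titrated in 11 points onto KB-8-5-11 cells, 500 per well, and cytotoxicity was scored from CellTiter-Glo luminescence after 72 hr culture.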

[15] = SDT Cancer Cell Toxicity qHTS against the NCATS CANVASS Library (AID 1347365); also: potency is read from the fitted curve at half-maximal effect; nearly all actives have a fitted effect of over 60% in size
In short: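 Dispense 500 SDT cells per well; pin-transfer compounds; incubate 72 hr at 37C, 5% CO2, 95% RH; add CellTiterGlo and read luminescence.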

[16] = qHTS for ATAD5 Agonist screened against the NCATS CANVASS Library (AID 1347367);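 also: luciferase reporter driven by ATAD5 which rises upon DNA damage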
In short: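 Genotoxicity was scored as increased ATAD5-luciferase luminescence in HEK293T after 16hr of exposure, with cell viability measured by fluorescence beforehand in the same well.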

[17] = G06 Cancer Cell Toxicity qHTS against the NCATS CANVASS Library (AID 1347368); also: potency is read from the fitted curve at half-maximal effect; nearly all actives have a fitted effect of over 60% in size
In short: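 Cytotoxicity toward canine glioma G06 cells is scored from cellular ATP via luminescence after 72 hr compound exposure at 500 cells/well.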

[18] = MCF7 Cancer Cell Toxicity qHTS against the NCATS CANVASS Library (AID 1347369); also: series mostly up to about 46 µM
In short: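 This 72 hr qHTS scored MCF7 viability by CellTiterGlo luminescence, with 500 cells/well; bortezomib titration ran as control.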

[19] = qHTS for ATAD5 Antagonist screened against the NCATS CANVASS Library (AID 1347370);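 also: HEK293T cells carrying an ATAD5 luciferase reporter co-treated with 10 µM 5-fluorouridine; series mostly up to about 46 µM; nearly all actives have a fitted effect of over 65% in size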
In short: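 HEK293T cells with a stably integrated ATAD5-controlled luciferase reporter were exposed to compounds (11-pt) alongside 10 uM 5-fluorouridine as ATAD5 stabilizer for 16hr at 37C. Viability was read by CellTiter-Fluor fluorescence, then ATAD5 by luminescence.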

[20] = target: Nuclear receptor subfamily 1 group I member 3 (Homo sapiens) (UniProt Q14994); assay: qHTS for Constitutive Androstane Receptor (CAR) Antagonist screened against the NCATS CANVASS Library (AID 1347372); also: potency is read from the fitted curve at half-maximal effect
Nuclear receptor subfamily 1 group I member 3 (Homo sapiens), sequence (Q14994 whole entry, looked up): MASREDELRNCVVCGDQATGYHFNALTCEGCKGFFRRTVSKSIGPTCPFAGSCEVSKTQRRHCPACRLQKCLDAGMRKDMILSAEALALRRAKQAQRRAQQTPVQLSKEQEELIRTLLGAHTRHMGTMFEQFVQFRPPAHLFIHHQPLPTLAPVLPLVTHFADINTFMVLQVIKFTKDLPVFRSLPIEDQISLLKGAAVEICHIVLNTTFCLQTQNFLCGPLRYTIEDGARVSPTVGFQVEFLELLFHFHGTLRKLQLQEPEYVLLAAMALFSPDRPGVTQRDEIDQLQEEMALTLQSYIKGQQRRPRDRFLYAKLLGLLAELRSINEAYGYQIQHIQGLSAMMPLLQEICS
In short: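 HepG2 cells stably carrying hCAR and a CYP2B6-2.2kb luciferase reporter were exposed to compounds plus 50 nM CITCO for 24hr at 37C. CAR activity was read by ONE-Glo luminescence, with viability measured first by CellTiter-Fluor.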

[21] = target: Nuclear receptor subfamily 1 group I member 3 (Homo sapiens) (UniProt Q14994); assay: qHTS for Constitutive Androstane Receptor (CAR) Agonist screened against the NCATS CANVASS Library (AID 1347373);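 also: every well also contained 1.5 µM PK11195 alongside the test compound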
In short: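 CAR agonism is scored as CYP2B6-promoter luciferase induction in a double-stable transfected HepG2 line, where 1.5uM PK11195 is included in each well. Compounds were tested over a 24hr exposure.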

[22] = qHTS for Hypoxia signaling pathway (HIF-1) antagonists against the NCATS CANVASS Library (AID 1347374); also: potency is read from the fitted curve at half-maximal effect; nearly all actives have a fitted effect of over 60% in size
In short: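 HRE-bla ME-180 cells (2,000/well, 0.5% dialyzed FBS) were pre-incubated 5 h, then given an 11-point compound series plus CoCl2 (60 uM solution as added) for 17 h at 37C. CCF4 β-lactamase read (ex 405, em 460/530 nm) after 2 h at RT.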

[23] = qHTS for Hypoxia signaling pathway (HIF-1) agonists against the NCATS CANVASS Library (AID 1347375)
In short: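 Inducers of HIF-1 signaling were detected in ME-180 cells bearing an HRE-driven beta-lactamase reporter after 17 h compound exposure. Activity came from CCF4-AM FRET emission ratio (460/530 nm) in qHTS format.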

[24] = 10-beta competent E. coli microbial cell viability qHTS against the NCATS CANVASS Library (AID 1347376); also: series mostly up to about 46 µM
In short: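 Cytotoxicity toward competent E. coli is scored from cellular ATP content via BacTiter-Glo luminescence following overnight compound exposure at 37C, 5% CO2.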

[25] = qHTS for H2AX Agonists against the NCATS CANVASS Library (AID 1347378);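 also: phospho-H2AX S139 level in CHO-K1 lysates by TR-FRET emission ratio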
In short: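 Signal is the 665/620 nm emission ratio from europium cryptate and d2 antibody pair, rising with S139-phosphorylated H2AX. CHO-K1 cells saw test agents for 3 hr at 37C; detection ran 24 hr at room temperature.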

[26] = qHTS for Inflammasome Signaling Inhibitors: IL-1-beta AlphaLISA screen against the NCATS CANVASS Library (AID 1347379);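 also: human THP-1 cells primed with LPS then triggered with ATP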
In short: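 Human THP-1 cells were pretreated 1 hr at 37 °C with compounds (up to 57.5 uM final), then stimulated with LPS (250 ng/mL final) and ATP (1.25 mM final). Secreted IL-1B was read by AlphaLISA after 16 hr.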

[27] = qHTS for Antimalaria activity screened against the NCATS CANVASS Library (AID 1347380); also: potency is read from the fitted curve at half-maximal effect; nearly all actives have a fitted effect of over 40% in size
In short: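 Growth inhibition of asexual erythrocytic P. falciparum Dd2 was quantified by SYBR Green DNA staining. Cultures grew 72 h with compound (11-point series) in hypoxic gas at 37C; lysis and staining lasted 18 h.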

[28] = Inflammasome Signaling qHTS Counterscreen: IL-1-beta AlphaLISA counterscreen against the NCATS CANVASS Library (AID 1347381);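 also: cell-free check with purified IL-1β in medium and no THP-1 cells; series mostly up to about 57 µM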
In short: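 To flag interference with the AlphaLISA read-out, a known amount of purified IL-1-beta (4 pg) replaced cell supernatant. Detection used anti-IL-1-beta acceptor beads, biotinylated antibody and streptavidin donor beads at room temperature.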

[29] = Cytotoxicity qHTS for assessment of Hepg2 cells membrane integrity screened against the NCATS CANVASS Library (AID 1347387)
In short: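 Fluorescence proportional to lysed-cell number, from LDH leaking out of HepG2 cells exposed 5 hr at 37C to 0.59 nM - 46 uM compound (11-point qHTS), is measured after 10 min with CytoTox-ONE.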

[30] = qHTS for activators of Nrf2/ARE signaling pathway screened against the NCATS CANVASS Library (AID 1347391); also: nearly all actives have a fitted effect of over 60% in size
In short: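 Cells carrying an ARE-driven beta-lactamase reporter (HepG2 background) are dosed for 16 h, then stained with CCF4. Cell viability in the same wells is measured by CellTiter-Glo luminescence.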

[31] = qHTS for activators of dead-cell proteases activity screened against the NCATS CANVASS Library (AID 1347392);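 also: luminescence from protease leaking out of membrane-damaged cells cleaving impermeant substrate; rising signal means more cytotoxicity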
In short: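 HepG2 cells (2000/well) attached 18 h at 37C, then exposed 5 h to compounds (11-point qHTS). Dead-cell protease activity read as luminescence from cell-impermeant AAF-aminoluciferin substrate after 15 min at room temperature.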

[32] = Vero-766 cells viability qHTS against the NCATS CANVASS Library: Counterscreen for Zika virus inhibition assay (AID 1347394)
In short: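 Counterscreen for toxicity: Vero 766 cells exposed 72 h to an 11-point compound series, viability by CellTiter-Glo.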

[33] = Redox Reaction Profiling qHTS: Assay Interference Panel against the NCATS CANVASS Library (AID 1347401)
In short: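 Resazurin (5 uM) conversion to resorufin measured with 200 uM DTT in 50 mM HEPES pH 7.3, 50 mM NaCl. Compounds tested in 11-point qHTS series. Fluorescence (ex 525/em 598 nm) read before and after 15 min dark incubation.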

[34] = qHTS for inhibitors of Rabies Virus screened against the NCATS CANVASS Library (AID 1347402; calls by dose curve; also: series mostly up to about 46 µM)
[35] = Primary qHTS for small molecule stabilizers of the endoplasmic reticulum resident proteome: Secreted ER Calcium Modulated Protein (SERCaMP) assay (AID 1508630)
In short: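 GLuc-SERCaMP-expressing SH-SY5Y cells, pretreated 16 h with compound, are challenged with thapsigargin to empty ER calcium stores; after 4 h, coelenterazine is added directly to the medium and luminescence is imaged.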

Measured: Potency

C=C1[C@@H](C)[C@H]2[C@H](Cc3ccccc3)NC(=O)[C@]23OC(=O)/C=C/[C@H](O)CCC[C@@H](C)C/C=C/[C@H]3[C@@H]1O
active: [14] 9.35 µM | [15] 2.64 µM | [17] 2.35 µM | [20] 8.31 µM | [22] 2.11 µM | [27] 4.2 µM | [32] 13.2 µM
inactive: all other assays above
